Test results published in PubChem BioAssay (NCI).
This is part of a sample that, as a whole, favours compounds with a hit. Of some 83,000 tested, about 20% had one in any assay.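 Plates (96-well) were seeded with cells, treated with compound at one concentration, and incubated for 48 hours before percent growth was determined.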 Activity calls are given as the source filed them. Rule for the calls: active = growth percent below 10; inactive = the rest.

Columns and labels:
Test in all cases: NCI-60 one-dose screen, 48 h (100 = growth as untreated, 0 = no growth, -100 = all killed)
Conditions in all cases: 10 µM unless noted
T-47D breast = system: T-47D breast
BT-549 breast = system: BT-549 breast
MDA-MB-435 melanoma = system: MDA-MB-435 melanoma
SW-620 colon = system: SW-620 colon
MCF7 breast = system: MCF7 breast
HCT-116 colon = system: HCT-116 colon
HCC-2998 colon = system: HCC-2998 colon
KM12 colon = system: KM12 colon

Measured: growth

CC(=O)Nc1ccc(C)c(Nc2cc(-c3ccc(-n4cccn4)cc3)[nH]n2)c1
inactive: T-47D breast 53% | BT-549 breast 30.4% | SW-620 colon 31.5% | MCF7 breast 23.4% | HCT-116 colon 19.3% | HCC-2998 colon 83.2% | KM12 colon 30.8%
active: MDA-MB-435 melanoma -26.4%

Oc1ccc(-c2nnc(SCc3ccc(O)c4ncccc34)n2-c2ccccc2)cc1
active: MCF7 breast 2.53%
inactive: T-47D breast 14.8% | BT-549 breast 26.9% | MDA-MB-435 melanoma 21.5% | SW-620 colon 16.4% | HCT-116 colon 12.7% | HCC-2998 colon 27.3% | KM12 colon 17.3%

CN(C)CCn1c2ccc(N)cc2c2nc3ccccc3nc21
inactive: T-47D breast 36.4% | BT-549 breast 85.5% | MDA-MB-435 melanoma 38.4% | SW-620 colon 17.1% | HCT-116 colon 11.3% | HCC-2998 colon 45.9% | KM12 colon 38.5%
active: MCF7 breast 9.61%

COc1ccc(/C=N\NC(=O)c2ccc3nc(-c4ccc(Br)cc4)[nH]c3c2)cc1
inactive: T-47D breast 55.8% | BT-549 breast 65.8% | MDA-MB-435 melanoma 35.5% | SW-620 colon 23.5% | MCF7 breast 15.8% | HCT-116 colon 12.5% | HCC-2998 colon 59.4% | KM12 colon 25.9%

C=CCn1c(SCC(=O)c2ccc(OC)cc2)nnc1-c1ccc(OC)cc1
inactive: T-47D breast 105% | BT-549 breast 95.9% | MDA-MB-435 melanoma 97.8% | SW-620 colon 106% | MCF7 breast 96% | HCT-116 colon 96.1% | HCC-2998 colon 109% | KM12 colon 97.7%

CN1CCN(Cc2ccc(NC(=O)c3cncc(C#Cc4cnc5ccc(NC6CCOCC6)nn45)c3)cc2C(F)(F)F)CC1
active: T-47D breast -66.2% | BT-549 breast -94.4% | MDA-MB-435 melanoma -70.2% | SW-620 colon -42.1% | MCF7 breast -60.3% | HCT-116 colon -79% | HCC-2998 colon -19.8% | KM12 colon -42.1%

O=c1cc(-c2ccccc2)nc2sc(-c3c[nH]c4ccc(Br)cc34)nn12
inactive: T-47D breast 75.2% | BT-549 breast 108% | MDA-MB-435 melanoma 101% | SW-620 colon 105% | MCF7 breast 67.9% | HCT-116 colon 103% | HCC-2998 colon 109% | KM12 colon 103%

Cc1ccc(-n2cc(/C=C/C(=O)c3ccc(S(C)(=O)=O)cc3)c(-c3ccc(S(C)(=O)=O)cc3)n2)cc1
inactive: T-47D breast 105% | BT-549 breast 91.5% | MDA-MB-435 melanoma 31.4% | SW-620 colon 64.9% | MCF7 breast 64.8% | HCT-116 colon 53.4% | HCC-2998 colon 107% | KM12 colon 59.5%

COc1ccc(-c2cc(-c3cccc4ccccc34)n3c(n2)nc2ccccc23)cc1OC
inactive: T-47D breast 19.2% | BT-549 breast 34.6% | MDA-MB-435 melanoma 47.3% | SW-620 colon 29.8% | MCF7 breast 15.4% | HCT-116 colon 31.5% | HCC-2998 colon 72% | KM12 colon 68.1%

CS(=O)c1nccc(-c2c(-c3ccc(F)c(OCCc4ccccc4)c3)nc3sccn23)n1 (configuration not stated)
inactive: T-47D breast 15.2% | BT-549 breast 120% | MDA-MB-435 melanoma 111% | SW-620 colon 80.5% | HCT-116 colon 63.2% | HCC-2998 colon 58.6% | KM12 colon 89.2%
active: MCF7 breast -1.77%

CN1CCN(c2nc(-c3csc(-c4ccncc4)n3)cc3ccccc23)CC1
inactive: T-47D breast 55.9% | BT-549 breast 83.5% | MDA-MB-435 melanoma 56.2% | SW-620 colon 74.2% | MCF7 breast 67.8% | HCT-116 colon 25.4% | HCC-2998 colon 48.8% | KM12 colon 62.6%

CCOC(=O)C1=C(C)Nc2nc3ccccc3n2C1c1cccc(Br)c1 (configuration not stated)
inactive: T-47D breast 88.1% | BT-549 breast 76.9% | SW-620 colon 68.2% | MCF7 breast 38.3% | HCT-116 colon 81.4% | HCC-2998 colon 93.1% | KM12 colon 65.6%
active: MDA-MB-435 melanoma 7.44%

COc1cnc2c(c1)C(=O)c1c-2n(CCCn2ccnc2)c(=O)c2cc(OC)c(OC)cc12
inactive: MDA-MB-435 melanoma 20.5% | HCC-2998 colon 24.6% | KM12 colon 27.1%
active: T-47D breast -61.3% | BT-549 breast -0.217% | SW-620 colon -77.7% | MCF7 breast -61.8% | HCT-116 colon -90.2%

COc1ccc(S(=O)(=O)NCCCNc2nccc(-n3cnc4ccccc43)n2)cc1
inactive: T-47D breast 66.3% | BT-549 breast 92.9% | MDA-MB-435 melanoma 98.7% | SW-620 colon 104% | MCF7 breast 85.1% | HCT-116 colon 89.9% | HCC-2998 colon 111% | KM12 colon 84.1%

CCn1c2ccc(/C=N/NS(=O)(=O)CCN(C)C)cc2c2cc(/C=N/NS(=O)(=O)CCN(C)C)ccc21
inactive: T-47D breast 102% | BT-549 breast 99.1% | MDA-MB-435 melanoma 96.9% | SW-620 colon 90.8% | MCF7 breast 89.4% | HCT-116 colon 99.4% | HCC-2998 colon 104% | KM12 colon 106%

O=C(NNc1nc2cc(F)c(F)cc2n2cccc12)c1cccnn1
inactive: T-47D breast 13.7% | BT-549 breast 32.3% | MDA-MB-435 melanoma 27.8% | SW-620 colon 22% | HCC-2998 colon 49.2% | KM12 colon 24.3%
active: MCF7 breast 7.41% | HCT-116 colon 8.91%

C#Cc1ccc(NC(=O)c2ccc(/C=C/C(=O)c3nccn3C)cc2)c(F)c1
inactive: T-47D breast 14.6% | BT-549 breast 40.2% | MDA-MB-435 melanoma 27.9% | SW-620 colon 18.9% | MCF7 breast 11% | HCT-116 colon 18% | HCC-2998 colon 82.6% | KM12 colon 23.5%

CCc1ccc(NC(=O)N[C@@H](Cc2cc(F)cc(F)c2)C(=O)N[C@@H]2C(=O)N3CCC[C@H]3C(=O)N3CCO[C@H](C)[C@H]3C(=O)N[C@@H](CO)C(=O)N3C[C@H](C)C[C@H]3C(=O)O[C@H]2C)c(F)c1
inactive: T-47D breast 35.7% | BT-549 breast 33.3% | MDA-MB-435 melanoma 20.3% | SW-620 colon 35.7% | MCF7 breast 15.7% | HCT-116 colon 11.6% | HCC-2998 colon 26% | KM12 colon 39.6%

COc1cc([C@H]2OC[C@H]3[C@@H]2CO[C@@H]3c2ccc(O)c(OC)c2)ccc1O
inactive: T-47D breast 97.2% | BT-549 breast 68.5% | MDA-MB-435 melanoma 107% | SW-620 colon 107% | MCF7 breast 96.1% | HCT-116 colon 92.8% | HCC-2998 colon 96% | KM12 colon 90.6%

COc1ccc(S(=O)(=O)n2cc(C=O)c3ccccc32)c(OC)c1
inactive: T-47D breast 65.6% | BT-549 breast 64.2% | MDA-MB-435 melanoma 29.6% | SW-620 colon 35.4% | MCF7 breast 25.5% | HCT-116 colon 15.4% | HCC-2998 colon 110% | KM12 colon 95.4%

CS(=O)c1nccc(-c2c(-c3ccc(F)c(OCc4ccc(F)cc4)c3)nc3sccn23)n1 (configuration not stated)
active: T-47D breast -37.3% | MCF7 breast -50.1%
inactive: BT-549 breast 102% | MDA-MB-435 melanoma 100% | SW-620 colon 73% | HCT-116 colon 19.7% | HCC-2998 colon 10.2% | KM12 colon 54.5%

Cc1cc(O)c(=O)cc2c1C[C@H]1CC(C)(C)/C=C/C[C@]3(C)Oc4cc(=O)c(O)cc(C)c4C[C@H]3C[C@H](O)[C@@]1(C)O2
inactive: MDA-MB-435 melanoma 15.7% | SW-620 colon 15.1% | HCT-116 colon 11.3% | HCC-2998 colon 30.8% | KM12 colon 23.6%
active: T-47D breast -2.55% | BT-549 breast 1.87% | MCF7 breast 7.16%

CC(C)=CCc1c(O)c(CC=C(C)C)c2c(c1O)C(=O)C1=C[C@@H]3C[C@H]4C(C)(C)O[C@@](C/C=C(\C)C(=O)O)(C3=O)[C@@]14O2
active: T-47D breast 1.27% | BT-549 breast -8.98% | MDA-MB-435 melanoma -5.58% | SW-620 colon -34.6% | MCF7 breast -5.87% | HCT-116 colon -35.8% | HCC-2998 colon -87.1% | KM12 colon -18.4%

COc1cc(C2CC(c3ccc(Nc4nc(NCCO)nc(Nc5ccc(Cl)cc5)n4)cc3)=Nc3c(N)nc(N)nc3N2)cc(OC)c1OC (configuration not stated)
inactive: T-47D breast 54.5% | BT-549 breast 52.1% | MDA-MB-435 melanoma 74.6% | SW-620 colon 51.6% | HCT-116 colon 23.6% | HCC-2998 colon 94.5% | KM12 colon 61.9%

CCNC(=O)Oc1ccc(/C(=C(/C)c2ccc(Cl)cc2)c2ccc(OCCN(C)C)cc2)cc1
inactive: T-47D breast 54.8% | BT-549 breast 77% | MDA-MB-435 melanoma 91.6% | SW-620 colon 82.2% | HCT-116 colon 43% | HCC-2998 colon 81.2% | KM12 colon 89.8%

CC1OC(O[C@@H]2[C@H](O)C(CO)OC(O[C@H]3COC(O[C@H]4CC[C@]5(C)[C@H]6CC[C@]78OC[C@@]9(CC[C@](C)(C=O)C[C@H]97)C(=O)C[C@@]8(C)[C@]6(C)CC[C@H]5C4(C)C)[C@@H](O)[C@@H]3O)[C@H]2OC2OC[C@@H](O)[C@@H](O)[C@@H]2O)[C@@H](O)[C@@H](O)[C@H]1O (some centres not stated)
inactive: T-47D breast 81.3% | BT-549 breast 104% | MDA-MB-435 melanoma 105% | SW-620 colon 104% | MCF7 breast 87.7% | HCT-116 colon 89.1% | KM12 colon 97%

CC(=O)NC(C)(C)C(=O)N[C@@H](C)C(=O)NC(C)(C)C(=O)N[C@@H](C)C(=O)NC(C)(C)C(=O)N[C@@H](C)C(=O)N[C@@H](CCC(N)=O)C(=O)NC(C)(C)C(=O)N[C@H](C(=O)NC(C)(C)C(=O)NCC(=O)N[C@@H](CC(C)C)C(=O)NC(C)(C)C(=O)N1CCC[C@H]1C(=O)N[C@H](C(=O)NC(C)(C)C(=O)NC(C)(C)C(=O)N[C@@H](CCC(N)=O)C(=O)N[C@@H](CCC(N)=O)C(=O)N[C@H](CO)CC1CCCCC1)C(C)C)C(C)C
inactive: T-47D breast 25% [5 µM] | SW-620 colon 37.1% [5 µM] | HCT-116 colon 49.3% [5 µM] | HCC-2998 colon 49.9% [5 µM] | KM12 colon 63.3% [5 µM]
active: BT-549 breast -4.41% [5 µM] | MDA-MB-435 melanoma 9.46% [5 µM]
